A selection: hits, their analogues and other compounds. The true share with any hit is near 3.5%.
TEAD-YAP inh: TEAD-YAP interaction inhibition, primary screen, TEAD-YAP interaction inhibitor project, luminescence, HEK-TIYL cells; hit rate 1.4% among 640,000; inhibition, % at 9.12 µM; TEAD-Gal4/YAP UAS-luciferase luminescence; in the data active means inhibition above about 32%;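 further: 0% = median of test compound wells and 100% = reference inhibitor wells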
FBW7 activator: FBW7 E3 ligase activators, primary screen, biochemical, AlphaScreen, human; F-box/WD repeat-containing protein 7 (Homo sapiens), Q969H0; AlphaScreen FBW7–phospho-cyclin E peptide binding, activator screen; normalized activity (activation), % at 26.1 µM; hit rate 0.13% among 650,000; AID 1259310, 2017; in the data active means normalized activity above about 1.9%;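 further: purified mutant Fbw7 with reduced substrate affinity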
GPR151 activ: activators of human GPR151, primary screen, cell-based, PathHunter beta-arrestin, luminescence. G-protein coupled receptor 151 (Homo sapiens), Q8TDV0. AID 1508602, 2020. PathHunter beta-arrestin GPR151 cells. activation, % at 11.2 µM. hit rate 1% among 650,000; in the data active means activation above about 4.9%;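 further: 0% = median of compound wells and 100% = cells with positive control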
MITF inh: MITF inhibitors, primary screen, biochemical, AlphaScreen, human; inhibition, % at 2.6 µM; AlphaScreen MITF homodimerization, bead proximity signal; Microphthalmia-associated transcription factor (Homo sapiens), O75030; hit rate 0.91% among 650,000; in the data active means inhibition above about 50%;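 further: 0% = vehicle wells with protein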
* = called active by the depositor.

COc1cc(Cl)c(C)cc1NC(=O)COC(=O)c1cc(O)[nH]c(=O)c1 was read as TEAD-YAP inh 18, FBW7 activator -1, GPR151 activ -1 and MITF inh 63*.
COc1ccc(-c2noc(NCc3ccco3)n2)cc1OC was read as TEAD-YAP inh -25, FBW7 activator 0, GPR151 activ -1 and MITF inh 0.
`Cc1cccc(NS(=O)(=O)c2cc(Br)cc3c2N(C(=O)C2CC2)CC3)c1` gave TEAD-YAP inh 71*, FBW7 activator 0, GPR151 activ 1 and MITF inh 0.
Screening CC1=C(C(=O)OCc2ccc3c(c2)OCO3)C(c2ccc([N+](=O)[O-])cc2)NC(=O)N1 (stereo not given) returned TEAD-YAP inh 76*, FBW7 activator 0, GPR151 activ 0 and MITF inh 4.
Screening CC(C)C(=O)N1CCC[C@@H](Cn2nc(-c3cccs3)ccc2=O)C1 returned TEAD-YAP inh 69*, FBW7 activator 0, GPR151 activ 1 and MITF inh -4.
`CC(C)OC(=O)CSc1nc(C2CC2)nc2ccccc12` gave TEAD-YAP inh 1, FBW7 activator 0, GPR151 activ -1 and MITF inh 6.
For Cc1nc(NC(=O)COc2ccc(Cl)cc2Cl)sc1C the results were TEAD-YAP inh 74*, FBW7 activator 0, GPR151 activ -7 and MITF inh 7.
CCOC(=O)C1=CS/C(=C2/C(=S)C(C)(C)N(C(=O)CC(C)C)c3ccc(OCC)cc32)S1 was read as TEAD-YAP inh 7, FBW7 activator 0, GPR151 activ 0 and MITF inh -4.
For NC(=O)c1ccccc1Nc1cc(Nc2ccc(-n3cnc(N4CCOCC4)n3)cc2)ncc1C(F)F the results were TEAD-YAP inh 42*, FBW7 activator 0, GPR151 activ 1 and MITF inh 12.
COc1ccc(-n2ccnc2SCC(=O)N2CCCc3ccccc32)cc1 was read as TEAD-YAP inh 8, FBW7 activator 0, GPR151 activ 5 and MITF inh 4.
`O=S(=O)(NCc1ccncc1)c1ccc(Cl)c(Cl)c1` gave TEAD-YAP inh 36*, FBW7 activator 0, GPR151 activ 2 and MITF inh 8.
For COc1ccc(C(=O)N/N=C/c2cccc(OC)c2O)cc1 the results were TEAD-YAP inh 8, FBW7 activator 0, GPR151 activ -1 and MITF inh 28.
O=C1CCCN1CCCNc1nc(Nc2cnccn2)nc2c1ncn2-c1ccccc1 was read as TEAD-YAP inh 46*, FBW7 activator 0, GPR151 activ -1 and MITF inh -2.
Screening CN(C)CCn1c2ccccc2c2cnc(N)c(C#N)c21 returned TEAD-YAP inh 93*, FBW7 activator 0, GPR151 activ 2 and MITF inh 3.
Screening COc1c(O)ccc(/C=N/NC(=O)c2cc(C(C)(C)C)[nH]n2)c1[N+](=O)[O-] returned TEAD-YAP inh -3, FBW7 activator 0, GPR151 activ 1 and MITF inh 13.
Screening Cc1cccc(NC(=O)CC2(CC(=O)O)CCCC2)c1 returned TEAD-YAP inh -8, FBW7 activator 0, GPR151 activ -1 and MITF inh 0.
O=C(Cn1c2c(c3ccccc31)CCC2)NC1=NCCS1 was read as TEAD-YAP inh 77*, FBW7 activator 0, GPR151 activ 0 and MITF inh 10.
Screening O=C(Nc1ccc(Cc2ccncc2)cc1)c1ccc([N+](=O)[O-])cc1Cl returned TEAD-YAP inh 36*, FBW7 activator 0, GPR151 activ -1 and MITF inh 3.
Screening Cc1cc(C)n(-c2cc(N/N=C/c3ccc(O)cc3O)ncn2)n1 returned TEAD-YAP inh 85*, FBW7 activator 0, GPR151 activ 2 and MITF inh 18.
`O=C(CSc1nnc2sc3ccccc3n12)c1ccc(F)cc1` gave TEAD-YAP inh -38, FBW7 activator 2.1*, GPR151 activ -1 and MITF inh -4.
Cc1ccc(Nc2nc(NCc3ccco3)c3ccccc3n2)cc1 was read as TEAD-YAP inh 46*, FBW7 activator 0, GPR151 activ 1 and MITF inh 5.
For Clc1ccccc1CNc1ncnc2ccccc12 the results were TEAD-YAP inh 48*, FBW7 activator 0, GPR151 activ 2 and MITF inh 8.
Screening O=C(Nc1ccc(N2CCCCC2)cc1)c1ccccc1F returned TEAD-YAP inh 70*, FBW7 activator 0, GPR151 activ -7 and MITF inh 8.
Screening FC(F)(F)c1cccc(CNc2cc(Nc3ccccn3)ncn2)c1 returned TEAD-YAP inh -12, FBW7 activator 0, GPR151 activ -3 and MITF inh -1.
Screening CC(C)C(NC(=O)CN(c1ccccc1Br)S(C)(=O)=O)C(C)C returned TEAD-YAP inh -14, FBW7 activator 2.4*, GPR151 activ 0 and MITF inh 22.
`CCN1C(=O)CC(CC(=O)N2CCCCC2)(c2cccc(C(F)(F)F)c2)C1=O` (stereo not given) gave TEAD-YAP inh -5, FBW7 activator 0, GPR151 activ 1 and MITF inh -11.
Screening COc1cc(Nc2nc(Nc3ccnn3C)nc3c2ncn3-c2ccsc2)cc(OC)c1OC returned TEAD-YAP inh 63*, FBW7 activator 0, GPR151 activ 0 and MITF inh 16.
`COCC(=O)NCC1CCC2(CCN(Cc3cnn(-c4ccccc4)c3)CC2)O1` (stereo not given) gave TEAD-YAP inh 5, FBW7 activator 0, GPR151 activ 0 and MITF inh 4.
Screening CC(C)n1cnc2c(NC3CCN(Cc4ccccc4)CC3)nc(Nc3ccncn3)nc21 returned TEAD-YAP inh 71*, FBW7 activator 0, GPR151 activ -3 and MITF inh 15.
Screening CCc1ccc2nc(N3CCC(C(=O)NC(C)C)CC3)sc2c1 returned TEAD-YAP inh 40*, FBW7 activator 0, GPR151 activ 1 and MITF inh -10.
C/C(=N/Nc1nc(-c2ccccc2)cs1)C(C)(C)C was read as TEAD-YAP inh 61*, FBW7 activator 0, GPR151 activ 0 and MITF inh 4.
`CC(=O)c1ccc(S(=O)(=O)N(C)CC(=O)/C=C2/N(C)c3ccccc3C2(C)C)cc1` gave TEAD-YAP inh 38*, FBW7 activator 0, GPR151 activ 1 and MITF inh 4.
c1coc(Cn2nnnc2CN2CCN(C3CCCC3)CC2)c1 was read as TEAD-YAP inh -2, FBW7 activator 0, GPR151 activ 1 and MITF inh -1.

Screening data from PubChem.
